Inconclusive results are not listed. Activity calls are given as the source filed them. Calls come from the whole dose curve; as a rule, active = well fitted inhibition curve with a large enough effect; inconclusive = small, poorly fitted or top-dose-only effect; inactive = flat fitted curve, though single readings scatter.
What follows are compounds tested on NIH3T3 (assay: Cytotoxic Profiling of Annotated Libraries Using Quantitative High-Throughput Screening (AID 1296008; note: nearly all actives have a fitted effect of over 60% in size)). Settings: Five cell lines viability, CellTiter-Glo ATP luminescence, 48-72 h; max response: hits give low values.
How it was run: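 Cytotoxicity was measured as CellTiter-Glo ATP luminescence, read after 10 min at room temperature. Compound treatment of the cells lasted 48 or 72 hr at 37 degrees Celsius in a qHTS format.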
% is set by controls: 0 for no effect and ±100 for the full control effect.

SMILES | outcome | max response
CC(=O)O[C@@H]1[C@H](O[C@@H]2O[C@H](CO)[C@@H](O)[C@H](O)[C@H]2O)[C@@H](O[C@@H]2O[C@@H](C)[C@H](O)[C@@H](O[C@@H]3O[C@H](CO)[C@@H](O)[C@H](O)[C@H]3O)[C@H]2O)[C@H](OC(=O)[C@]23CCC(C)(C)C[C@H]2C2=CCC4[C@@]5(C)C[C@H](O)[C@H](O[C@@H]6O[C@H](C(=O)O)[C@@H](O)[C@H](O)[C@H]6O)[C@@](C)(C(=O)O)C5CC[C@@]4(C)[C@]2(C)CC3)O[C@@H]1C (stereo partly drawn) | inactive | –
CC(=O)OCC1OC(O[C@H]2CC[C@@]3(C)C(CC[C@]4(C)C3CC=C3[C@@H]5CC(C)(C)CC[C@]5(C(=O)O)CC[C@]34C)[C@]2(C)CO)C(O)C(O)C1OC1OC(C)C(O)C(OC2OCC(O)C(O)C2O)C1O (stereo partly drawn) | inactive | –
CC1=C[C@@H]2[C@H]3[C@@H]4O[C@@](C)(CC[C@H]4O)[C@H]3CC(=O)[C@]23C(=O)N[C@@H](CC(C)C)[C@@H]3[C@@H]1C | inactive | –
COc1cccc(CN(C(=O)CC(C)(C)C)C2CC(C(=O)N3CCNCC3)N(Cc3ccc4c(c3)OCO4)C2)c1 (stereo not drawn) | inactive | –
C/C=C/C=C/C(O)=C1/C(=O)[C@]2(C)C3/C(=C(O)/C=C/C=C/C)C(=O)C4(C)C1[C@]1(C)O[C@@]4(O)[C@@]3(C)O[C@@]12O | inactive | –
OC[C@H]1O[C@@H](OCCc2ccccc2)[C@H](O)[C@@H](O)[C@@H]1O | – | 4.48% (inactive)
CCC(C)C(N)C(=O)NCCN1CCOCC1 (stereo not drawn) | inactive | –
CC1CC2(O)OC(=O)C3=C2C(CCC3)[C@@]12C[C@@H](c1ccoc1)OC2=O (stereo partly drawn) | – | 0.0082% (inactive)

— PubChem BioAssay (NCATS)
